# Screening results from PubChem.
# PI5P4Ka inh – blocks human PI5P4K alpha kinase activity; P48426; PI5P4Kalpha enzyme, ADP-Glo luminescence, 60 min; active compounds read low; max response, %; hit rate 1.2% among 330,000; AID 652105; active = max response of -50% or lower; inconclusive = between -30% and -50%; inactive = -30% or higher; note: value at the top dose of about 77 µM; % is set by controls: 0 for no effect and ±100 for the full control effect
#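 Controls without substrate or without enzyme flank wells where PI5P4Kalpha converts substrate using 5 microM ATP (final). Incubation lasts 60 minutes at room temperature; ADP formed is read by ADP-Glo luminescence.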
# KAT2A inh – blocks human GCN5L2 histone acetyltransferase. GCN5L2 HAT assay, ThioGlo1 CoA-SH fluorescence. Potency, µM (doses to about 58.9 µM), inactives show top-dose activity change, negative = inhibition, actives largely listed as inhibitors. hit rate 0.21% among 390,000; note: potency is the fitted concentration of half-maximal effect; % is set by controls: 0 for no effect and ±100 for the full control effect
#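 GCN5L2 (20nM final) in 50mM HEPES, 0.1mM EDTA pH 7.5, 0.01% Tween-20 was preincubated 15 min at room temperature with compound, then given ThioGlo1 (50uM), H3(1-25) peptide (75uM) and acetyl-CoA (70uM); CoA-thiol fluorescence (Ex340/Em540) was read at 0 and 20 min.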
# BAZ2B inh – blocks human BAZ2B; AlphaScreen BAZ2B-H3K14Ac peptide displacement; Potency, µM (series often up to 114 µM), for the others: at the highest dose activity change, negative = inhibition, usual class: inhibitors; hit rate 4.4% among 360,000; note: potency is the fitted concentration of half-maximal effect; % is set by controls: 0 for no effect and ±100 for the full control effect; nearly all actives have a fitted effect of over 60% in size
#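 Inhibition is scored as reduced AlphaScreen emission. The BAZ2B/b-H3(5-23)K14Ac complex (50 nM each) in PBS pH 7.4, 0.01% Tween-20 meets compound (up to 110 uM) for 30 min at RT before bead addition.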
# HP1b chromo inh – blocks HP1-beta chromodomain binding to methylated histone tails. AID 540317. P83916. Potency, µM (top dose mostly 114 µM), for inactives: top-dose activity change, negative = inhibition, usual class: inhibitors. AlphaScreen HP1-beta / biotin-H3K9me3 peptide binding. hit rate 0.56% among 390,000; note: potency is the fitted concentration of half-maximal effect; nearly all actives have a fitted effect of over 70% in size
#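 AlphaScreen: HP1-beta (50 nM) preformed 30 min with biotin-H3(1-18)K9me3 peptide (50 nM) in PBS pH 7.4, 0.01% Tween-20. Compound added for 30 min at RT, then streptavidin donor/nickel chelate acceptor beads (10 ug/mL) for 30 min.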
# PLK1 PBD inh – inhibitors of human PLK1 polo-box domain binding. P53350. Plk1 PBD binding of FITC phosphopeptide, fluorescence polarization. Potency, µM, for the others: max response, negative = inhibition, actives largely listed as inhibitors. hit rate 2.8% among 360,000. AID 720504; note: potency is the fitted concentration of half-maximal effect; series mostly up to about 57 µM; % is set by controls: 0 for no effect and ±100 for the full control effect; nearly all actives have a fitted effect of over 65% in size
# JMJD2A Tudor inh – blocks the human JMJD2A Tudor domain. AlphaScreen JMJD2A-Tudor / H3K4me3 peptide binding. Potency, µM (doses to about 114 µM), for inactives: at the top dose activity change, negative = inhibition, most hits filed as inhibitors. hit rate 4.4% among 390,000; note: potency is the fitted concentration of half-maximal effect; % is set by controls: 0 for no effect and ±100 for the full control effect; nearly all actives have a fitted effect of over 50% in size
# * = called active by the depositor; u = inconclusive; x = not tested or not shown; [ ] = remark or other dose. This is a sample that favours compounds with a hit; in the whole collection about 7% have one here. Unless noted, calls come from the whole dose curve; as a rule, active = well fitted curve in the direction sought with a large enough effect; inconclusive = small, poorly fitted or top-dose-only effect, or another doubt; inactive = no such curve, though single readings can be large; an effect the other way counts as inactive or inconclusive.
SMILES,PI5P4Ka inh,KAT2A inh,BAZ2B inh,HP1b chromo inh,PLK1 PBD inh,JMJD2A Tudor inh
O=C1/C(=C/c2ccncc2)CCC/C1=C\c1ccncc1,-8,-10%,-28%,18%,21µM*,-15%[11.4 µM]
O=C(OC(C(=O)Nc1ccc(Cl)cc1C(F)(F)F)c1ccccc1)c1c(Cl)cccc1Cl (centres undefined),-6,-9%,8%,u,30µM*,-23%[57.1 µM]
Cc1cc(C)c2c(n1)SCC(=O)N2CC(=O)Nc1cc(F)ccc1F,-5,u,1%,35%,2%,-8%
CCCCn1c(N)c(N(CC(C)C)C(=O)CCCc2cccs2)c(=O)[nH]c1=O,2,-6%,0%,16%,-14%,-6%
CCN(CC)CCNc1ccc(CO)c2sc3ccccc3c(=O)c12,7,-4%,u,-9%,-18%,u
Nc1nc(Nc2cccc(Cl)c2)nc(NCCO)c1[N+](=O)[O-],-63*,0%,-27%,u,-6%,-26%
O=C(CCCCn1cnc2c(=S)nc[nH]c21)Nc1ccc(C(=O)O)cc1,u,x,x,71µM*,-25%,1.4µM*
CS(=O)(=O)N(CC(=O)Nc1ccc(S(=O)(=O)N2CCCC2)cc1)c1cccc(F)c1,2,-3%,-11%,26%,-10%,-17%
CCc1nn(CC(=O)NCCN(CC(C)C)CC(C)C)c(=O)c2cc3sc(C)cc3n12,x,-7%,-2%,27%,x,-12%
O=c1c2ccccc2[nH]c(=S)n1Cc1cccnc1,x,-3%,1%,-22%,27µM*,28µM*
O=C(CCn1c2c(c3ccccc31)CCCC2)NNC(=O)c1ccc(Cl)c([N+](=O)[O-])c1,4,-5%,5%,u,30µM*,u
CCOc1ccc(N2C(=O)CC(NCc3ccc(S(N)(=O)=O)cc3)C2=O)cc1 (centres undefined),-13,-5%,-2%,-6%,11µM*,-18%[11.4 µM]
N=C1/C(=C\c2ccc(-c3cccc(Cl)c3)o2)C(=O)N=C2SC=C(c3ccccc3)N12,-55*,u,u,u,-21%,u
COc1cc(CNC(=O)OC2CC3CC2[C@H]2CCCCN2C3=O)cc(OC)c1 (some centres undefined),-3,x,x,x,-7%,x
O=[N+]([O-])c1ccc(Nc2ccccc2)c2nonc12,-26,-3%,40µM*,u,-8%,56µM*
COc1ccc(-c2cc(C(F)(F)F)nc(S(C)(=O)=O)n2)cc1,0,-2%,12%,31%,u,-17%
NC(=O)CC[C@@H]1NC(=O)[C@H](CO)NC(=O)c2cc([N+](=O)[O-])cc(I)c2NCCCC[C@@H](C(N)=O)NC(=O)[C@H](Cc2ccc(O)cc2)NC1=O,-6,-4%,-36%,7%,-4%,-32%
O=C(COc1ccccc1[N+](=O)[O-])NCCCN1CCCC1=O,-1,1%,-5%,23%,-5%,-4%
O=S(=O)(c1ccc(OCc2ccc(Br)cc2)cc1)N1CCOCC1,-2,-17%,11%,34%,-8%,-13%
N#Cc1c(-c2ccco2)c2c([nH]c1=S)CCCC2,-78*,u,1%,-22%,12µM*,28µM*
COc1ccc(-c2nc3scc(CCNS(=O)(=O)c4ccc5c(c4)OCCO5)n3n2)cc1,x,1%,-13%,25%,x,-16%
c1ccc(C(c2cccs2)c2c[nH]c3ccccc23)cc1 (centres undefined),x,-5%,-31%,15%,x,-26%
Cc1ccc(-c2ccc(/C=N/NC(N)=S)o2)cc1,-22,-14%,-28%,u,6µM*,-35%
COc1ccc(CCC(=O)OCC(=O)NC(=O)c2ccc(Cl)cc2)cc1,-9,-4%,x,33%,7%,-6%
Cc1ccc(-n2cc(CN3CCNC(=O)CC3)c(-c3cccc(C)c3)n2)cc1,-7,-4%,u,u,17µM*,u
SMILES,PI5P4Ka inh,KAT2A inh,BAZ2B inh,HP1b chromo inh,PLK1 PBD inh,JMJD2A Tudor inh
CCOC(=O)CSc1nc(N)c(C(=O)Nc2ccc(N(C)C)cc2)s1,x,-7%,50µM*,u,-6%,40µM*
CC1CC(C)CN(C(=O)Nc2ccc(Br)cc2)C1 (centres undefined),0,-7%,-4%,-4%,30µM*,-19%
O=C(/C=C\c1ccco1)Nc1ccc(N2CCN(C(=O)c3ccccc3)CC2)cc1,-7,-5%,71µM*,-12%,-8%,-27%
Cc1ccc(OCCOCCN(C)C)c(Cl)c1,1,-9%,79µM*,u,-4%,40µM*
COc1ccc(Cl)c2sc(NC(=O)c3ccc(S(=O)(=O)N4CCOCC4)cc3)nc12,x,-10%,3%,20%[57 µM],x,-6%
CC(=O)NC1=NN(C(C)=O)C(C)(c2ccccc2)S1 (centres undefined),x,-3%,45µM*,9%,-2%,-2%
COc1ccc(Br)cc1C(=O)NC(=S)Nc1ccc(CN2CCOCC2)cc1,13,-23%,25µM*,-1%,-13%,u
Cc1nnsc1C(=O)N1CCCC1(C)C(=O)O (centres undefined),6,x,x,x,-13%,x
CCOc1ccc(Oc2nc(NC)nc(N3CCOCC3)n2)nn1,x,0%,3%,58%,x,3%
O=C(CSc1nnc(COc2ccc(Cl)cc2)o1)Nc1ccc(N2CCOCC2)cc1,-10,1%,4%,15%,-3%,-6%
Cc1ccc(N=Cc2c(O)ccc3ccccc23)cc1F,-4,-5%,7%,0%,-14%,56µM*
CCOC(=O)c1c(NC(=O)C2CC(Cl)=CCC2C(=O)O)sc2c1CCCCC2 (centres undefined),0,-28%,50µM*,-6%,u,u
Cc1cc(C)cc(OCC(=O)Nc2nc(-c3cccnc3)cs2)c1,-20,-5%,-5%,u,12µM*,-14%
Clc1ccc(CN2CCc3nc(Nc4ccc5c(c4)OCCO5)ncc3C2)cc1,x,-15%,18µM*,-22%,x,28µM*
O=C(Nc1ccc(OCc2cc(=O)n3c4c(sc3n2)CCCC4)cc1)c1ccccc1,x,0%,4%,32%,x,9%
O=C1CCCC2=C1C(c1ccc(Cl)cc1)C1C(=O)c3ccccc3C1=N2 (centres undefined),x,-2%,u,-24%,-15%,u
COc1ccc(CN2CCc3ccccc3C2)c(OC)c1,3,1%,u,u,-1%,2.8µM*
Cc1nc(N2CCN(C(=O)c3cnccn3)CC2)c2c3c(sc2n1)CC(C(C)(C)C)CC3 (centres undefined),-3,-3%,6%,6%,-9%,-12%
C/C=C/c1ccc(OCCCNC(C)CC)c(OC)c1 (centres undefined),6,-1%,32µM*,-34%,u,1.8µM*
